Source: PubChem BioAssay
CF NFkB block = blocks PAF-induced NF-kB reporter in cystic fibrosis cells; 360,000 compounds, 0.86% hits; inhibition, % at 5 µM; KKLEB NF-kB-GFP reporter, GFP fluorescence overnight;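 active = at least 50% inhibition at 5 µM, scaled per plate between neutral and stimulator controls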;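 also: PAF is a Pseudomonas aeruginosa culture filtrate used as stimulus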
TWEAK Fn14 block = inhibitors of TWEAK-Fn14 interaction signaling; inhibition, % at 10 µM; 360,000 compounds, 2% hits; TWEAK-stimulated Fn14 reporter cells, luciferase luminescence, 8 h; AID 1159606; in the data active = inhibition above about 50%
KKLEB tox = reduces viability of KKLEB cystic fibrosis airway cells | KKLEB CF airway cells viability, ATPlite luminescence, overnight; stronger effect = lower value; cells stimulated with P. aeruginosa culture filtrate | activity change (cytotoxicity), % at 5 µM | 360,000 compounds, 0.36% hits;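 active = corrected activity change at or below -50% at 5 µM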
HIF-2a inh = inhibitors of HIF-2a. 786-0 RCC cells HIF-2a reporter, luciferase luminescence, overnight. inhibition, % at 18.8 µM. 360,000 compounds, 0.72% hits. AID 624352;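 active = inhibition of the luminescence signal of 40% or more relative to plate controls, in a single-dose primary screen at 18.75 µM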
Peg3 prom inh = inhibitors of Peg3 promoter; HeLa PEG-Prom luciferase reporter, luminescence, overnight; inhibition, % at 20 µM; 360,000 compounds, 1.7% hits;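 active = inhibition of at least 50% at 20 µM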
TROY signal inh = blocks TROY-dependent signaling in reporter cells; Q293 LMP1-TROYcd NF-kB luciferase reporter, 4 h; inhibition, % at 10 µM; 360,000 compounds, 0.98% hits; AID 1347056;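 active = compounds whose plate-normalised and pattern-corrected inhibition of the luciferase reporter signal at the single screening dose is 50% or more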
Large screens that a line does not name were inactive. A selection: hits, their analogues and other compounds. The true share with any hit is near 4%.

Nc1c(S(=O)(=O)c2cccs2)c2nc3ccccc3nc2n1/N=C/c1cccc(O)c1	TWEAK Fn14 block 80.9, HIF-2a inh 40.0, Peg3 prom inh 91.8
O=c1cc(Cn2ccnc2)c2cc(O)ccc2o1	none
CCN1/C(=C/c2ccc3cc(C)ccc3[n+]2CC)Sc2ccc3sccc3c21	Peg3 prom inh 111
CN(C(=O)c1cnc(N2CCN(c3ncccn3)CC2)c2ccccc12)c1ccc(Cl)cc1	Peg3 prom inh 62
CCN(C(=O)c1cnc(N2CCN(c3ncccn3)CC2)c2ccccc12)c1cccc(Cl)c1	TWEAK Fn14 block 66
COC(=O)c1sc(NC(=O)c2cc(-c3ccccc3)nc3ccccc23)c(C#N)c1C	TROY signal inh 52
CCOc1ccc(N2C(=O)CC(Sc3ncccn3)C2=O)cc1 (configuration not stated)	none
CCc1ccc(OCC(=O)Nc2ccc(-c3cc4ccccc4oc3=O)c(OC)c2)cc1	TWEAK Fn14 block 73
CCOC(=O)c1ccc(N2C(=O)c3n[nH]c(C)c3C2c2cccnc2)cc1 (configuration not stated)	none
COC(=O)[C@@]12CCCCN1[C@H](c1ccc(-c3cc(C(C)=O)cs3)cc1)[C@H]1C(=O)N(C)C(=O)[C@H]12	Peg3 prom inh 74
O=C(CCNc1ccc(Br)cc1)c1cccc([N+](=O)[O-])c1	none
C/C(=N\Nc1cccc2cccnc12)c1ccccc1O	none
COc1ccc(C2CC(=O)c3sc(NC(C)=O)nc3C2)cc1 (configuration not stated)	TWEAK Fn14 block 72, TROY signal inh 62
CCc1nc2c(cnn2-c2ccc(F)cc2)c(=O)n1-c1ccc(N2CCC(C)CC2)cc1	TWEAK Fn14 block 65.2
O=C(/C=C/c1cccs1)c1ccc(N2CCOCC2)cc1	TWEAK Fn14 block 89, TROY signal inh 75
COc1ccc(C(=O)Nc2ccc(N3CCN(C)CC3)cc2)cc1	none
Nc1cccc(-c2nc3ccccc3[nH]2)c1	none
Cn1ncc([N+](=O)[O-])c1C(=O)Nc1ccc2c(c1)OCCO2	TWEAK Fn14 block 82.2, TROY signal inh 58.6
NNc1nc(-c2ccccc2)nc2sc3c(c12)CCCC3	TWEAK Fn14 block 79, TROY signal inh 72
COc1ccc(-c2c(C)nn3c(C)cc(C)nc23)cc1	none
O=C1C=C(Nc2ccccc2)C(=O)c2ccccc21	CF NFkB block 60.2
CN(C)C=NC(=O)c1ccc(N2CCN(c3ncc(C(F)(F)F)cc3Cl)CC2)cc1	none
COc1cc(CSc2nnnn2-c2ccc(C)cc2)cc(OC)c1OC	TROY signal inh 54
COc1cc(OC)cc(C(=O)NNC(=O)CCC2CCCC2)c1	none
O=C(O)c1ccc(/C=N/NC(=O)c2cc3c(ccc4ccccc43)o2)cc1	TROY signal inh 63.2
CO[C@H]1CN(C)C(=O)c2cc(NC(=O)c3ccccc3)ccc2OC[C@H](C)NC[C@@H]1C	none (no result: CF NFkB block, TWEAK Fn14 block, KKLEB tox, Peg3 prom inh, TROY signal inh)
C[C@H](O)[C@@H]1CN2CCc3c([nH]c4ccc(-c5ccc6c(c5)OCO6)cc34)[C@@H]2C[C@@H]1N(C)C(=O)Nc1cc(Cl)cc(Cl)c1	Peg3 prom inh 66.6
C=CCC[C@@H](Cc1ccc(F)cc1)C(=O)OC[C@@H](NC(=O)[C@H](CC=C)CC(=O)N(CCO)Cc1ccccc1)c1ccccc1	TWEAK Fn14 block 56
CC(=O)c1cccc(N=c2scc(-c3ccc(S(=O)(=O)N4CCOCC4)cc3)n2CCO)c1	TWEAK Fn14 block 53.9
CC(=O)NC12CC3CC(C1)CC(C(=O)OCC(=O)c1cc(C)n(C)c1C)(C3)C2	none
CCCOc1ccc(/C=C/c2[nH]c(=O)[nH]c(=O)c2[N+](=O)[O-])cc1OCC	none
COc1ccc(NC(=O)N(C)C[C@@H]2OCc3cn(nn3)CCCC(=O)N([C@@H](C)CO)C[C@H]2C)cc1	none
CS(=O)(=O)c1ccc2nc(NC(=O)c3ccc(NS(=O)(=O)c4ccc(F)c(F)c4)cc3)sc2c1	none
CCc1nc2c(OCc3ccc(Cl)cc3)cccn2c1N(C=O)Cc1ccc(OC)cc1	none
O=C(OCc1csc(-c2ccccc2)n1)c1ccc(O)cc1	none
CCOC(=O)C/C(C)=N\Nc1nc(-c2ccccc2)cs1	TWEAK Fn14 block 50.8
Cc1ccc(OCC(O)Cn2c(=N)n(CCN3CCCCC3)c3ccccc32)cc1 (configuration not stated)	Peg3 prom inh 78.3
CC(C)CC(=O)Nc1ccc(-c2nc3ccccc3c(=O)o2)cc1	none
O=c1c(Sc2ccccc2)c(C(F)(F)F)[nH]n1-c1ccccc1	TROY signal inh 53.0
Cc1cccc2sc(NC(=O)c3ccc(OCC4CCCO4)cc3)nc12 (configuration not stated)	TWEAK Fn14 block 85.0
[O-][n+]1c2c(c3c4non(O)c4ccc31)CCCC2	TROY signal inh 51
CC1(C(=O)NCc2ccc3c(c2)OCO3)CCN1C(=O)Cc1ccc(Cl)cc1Cl (configuration not stated)	none
CN1CCN(S(=O)(=O)c2ccccc2)C(c2ccccc2)C1 (configuration not stated)	none
C=CCn1cc(-c2ccccc2)cc(C#N)c1=O	KKLEB tox -96
CCOC(=O)c1ccc(NC(=O)c2c(NC(=O)CCC(=O)O)sc3c2CCCCC3)cc1	TWEAK Fn14 block 73.7
CCN(CC)C(=O)C1CCCN(c2ncnc3c2cnn3-c2ccc(Cl)cc2)C1 (configuration not stated)	TWEAK Fn14 block 70.6, HIF-2a inh 50.1, Peg3 prom inh 55.6, TROY signal inh 63.0
Cc1nn(-c2ccccc2)c2[nH]c(=O)c(CNc3ccc4c(c3)OCCO4)cc12	TWEAK Fn14 block 58, TROY signal inh 66
O=C(CCNS(=O)(=O)c1ccc2c(c1)CCC(=O)N2)Nc1ccc2c(c1)OCCO2	TWEAK Fn14 block 68, TROY signal inh 56
CN(C)c1ccc(CNCCC(Cc2ccccc2)c2ccco2)cc1 (configuration not stated)	Peg3 prom inh 50
CCCCc1nc(N2CCN(C(=O)c3ccco3)CC2)c(C#N)c2c1CCCC2	TROY signal inh 67.7
O=C(CCc1ccccc1)NC(=S)Nc1cccc(C(=O)O)c1	none
COc1ccc(NC(=O)CN2C(=O)CSC(C)C2=O)cc1 (configuration not stated)	Peg3 prom inh 54.8
